This is a sample that favours compounds with a hit; in the whole collection about 7.8% have one here.
Vaccinia Venus: inhibitors of vaccinia virus (Venus reporter) | actives 0.46% (n = 330,000) | AID 720580 | Vaccinia virus Venus reporter expression, fluorescence | Potency, µM (doses to about 36.5 µM), without a hit: top-dose activity change, negative = inhibition, hits mostly inhibitors; calls by dose curve; tested in A549 cells; further: potency means the concentration at half of the fitted maximal effect; nearly all actives have a fitted effect of over 30% in size
VACV mCherry inh: vaccinia inhibition (mCherry reporter); actives 0.63% (n = 310,000); AID 720579; Vaccinia virus mCherry reporter infection, fluorescence; Potency, µM (highest dose often 36.5 µM), for inactives: at the top dose activity change, negative = inhibition, actives largely listed as inhibitors; calls by dose curve; tested in A549 cells; further: potency means the concentration at half of the fitted maximal effect; nearly all actives have a fitted effect of over 35% in size
Lassa entry inh: inhibitors of Lassa virus binding or cell entry | Lassa virus pseudotype entry inhibition, cell reporter | Potency, µM (highest dose often 37.9 µM), for inactives: top-dose activity change, negative = inhibition, most hits filed as inhibitors | actives 1.2% (n = 300,000); calls by dose curve; tested in HEK293 cells; further: potency means the concentration at half of the fitted maximal effect; nearly all actives have a fitted effect of over 50% in size
Marburg entry inh: blocks Marburg virus binding to or entry into cells; Marburg virus pseudotyped entry inhibition, cell reporter; Potency, µM (series often up to 37.8 µM), inactives show at the highest dose activity change, negative = inhibition, most hits filed as inhibitors; actives 1.8% (n = 300,000); calls by dose curve; tested in HEK293 cells; further: potency means the concentration at half of the fitted maximal effect
HCV inh: blocks hepatitis C virus. Huh7.5.1 HCVcc-Cre infection, luciferase reporter, 44 h. actives 3.4% (n = 340,000). Potency, µM (doses to about 41.8 µM), for the others: top-dose activity change, negative = inhibition, usual class: inhibitors. AID 651820; active means well fitted inhibition curve with a large enough effect; inconclusive means small, poorly fitted or top-dose-only effect, or another doubt; inactive means no such curve, though single readings can be large or run the other way; further: potency means the concentration at half of the fitted maximal effect
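Whole-lifecycle infectious HCVcc-Cre system; cells 1,000/well, compound then virus (~0.5 moi) added 4 h after plating, 44 h culture. Luciferase read 15 sec following 15 min substrate incubation, room temp.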
HCMV inh: blocks human cytomegalovirus replication; HFF cells, HCMV-luciferase reporter, 72 h; hits give low values; activity change, negative = inhibition, % at 57.5 µM; actives 4.5% (n = 410,000); AID 1259415; in the data active means activity change below about -60%; inconclusive means no clear call, values can overlap the other calls; inactive means above about -39%
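Inhibition of viral replication was scored as loss of reporter luminescence in HFFs infected with HCMV-luciferase (MOI 1 PFU/cell) for 72 h; compounds tested at 2 doses, normalized to buffer and Salinomycin controls.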
Active calls of the source: *; [ ] = another dose, or the depositor's remark. On the % scale 0 is the no-effect control and ±100 the full control effect.

How did CCCCN=C[C@]12CCC(O)CC1(O)CCC1[C@@H]2CC[C@]2(C)[C@H](C3C=CC(=O)O3)CCC12O (stereo not given in full) do in these assays?
Vaccinia Venus: 0.32µM*; VACV mCherry inh: 0.32µM*; Lassa entry inh: inconclusive; Marburg entry inh: 3.5µM*; HCV inh: 4.5µM*; HCMV inh: -97*

What do the screens show for `Cc1ccc(C)c(CSc2cn(CCNC(=O)c3cccs3)c3ccccc23)c1`?
Vaccinia Venus: -12%; VACV mCherry inh: -16%; Lassa entry inh: inconclusive; Marburg entry inh: inconclusive; HCMV inh: -83*

What do the screens show for `Cc1ccc(CS(=O)(=O)c2cn(CC(=O)N(C)c3ccccc3)c3ccccc23)cc1`?
Vaccinia Venus: -3%; VACV mCherry inh: -4%; Lassa entry inh: inconclusive; HCMV inh: 0

What do the screens show for `Oc1cc(-c2cccs2)cc2c1OCCN(Cc1cn[nH]c1-c1ccc(Cl)cc1)C2`?
Vaccinia Venus: -11%; VACV mCherry inh: 0%

Results for CO[C@H]1[C@H](NC(=O)c2ccco2)c2ccccc2C12CCN(Cc1cnn(-c3ccccc3)c1)CC2 ?
Vaccinia Venus: -17%; VACV mCherry inh: -24%

What do the screens show for `CC(C)Nc1ccc(-c2nc(-c3ccco3)no2)cc1[N+](=O)[O-]`?
Vaccinia Venus: -14%; VACV mCherry inh: -21%; Lassa entry inh: 2%[46.1 µM]; Marburg entry inh: -17%[46.1 µM]; HCMV inh: 29

How did O=[N+]([O-])c1ccc2ncnc(N3CCN(Cc4ccc5c(c4)OCO5)CC3)c2c1 do in these assays?
HCV inh: inconclusive; HCMV inh: -80*

What do the screens show for `CSc1nnc2c(n1)[nH]c1c(C)cccc12`?
Vaccinia Venus: -29%; VACV mCherry inh: -15%; Lassa entry inh: -2%; Marburg entry inh: 3%; HCV inh: -18%; HCMV inh: 10

What do the screens show for `Cc1ccnc(NC(=O)C2CCN(S(=O)(=O)c3ccc4c(c3)CC(C)N4C(=O)C3CCC3)CC2)c1` (stereo not given)?
Vaccinia Venus: -30%; VACV mCherry inh: -2%; Lassa entry inh: inconclusive; Marburg entry inh: inconclusive; HCV inh: inconclusive; HCMV inh: inconclusive

How did O=[N+]([O-])c1ccc(O)c(/C=N/n2c(-c3ccccc3)n[nH]c2=S)c1 do in these assays?
Vaccinia Venus: -13%; VACV mCherry inh: inactive; Lassa entry inh: -16%; Marburg entry inh: 4%; HCV inh: 19%; HCMV inh: -7

What do the screens show for `Cc1ccc(S(=O)(=O)N2CCC(c3nnc(-c4cccc(C)c4)o3)CC2)cc1`?
Vaccinia Venus: -10%; VACV mCherry inh: -12%; Lassa entry inh: -23%[46.1 µM]; Marburg entry inh: -4%[46.1 µM]; HCMV inh: -92*

How did Cc1ccc(NC(=O)CN2C(=O)COc3ccc(S(=O)(=O)NC4CCCC4)cc32)cc1Cl do in these assays?
Vaccinia Venus: -7%; VACV mCherry inh: -11%; Lassa entry inh: 0%[46.1 µM]; HCMV inh: 0

Results for Cc1ccc(OCCNc2cc(N3CCN(CCO)CC3)ccc2[N+](=O)[O-])cc1C ?
Vaccinia Venus: inconclusive; VACV mCherry inh: inconclusive; Lassa entry inh: inconclusive; Marburg entry inh: inconclusive; HCV inh: 10µM*; HCMV inh: -15

How did Cc1ccccc1-c1nn(-c2ccc(F)cc2F)cc1CNCCCN(C)C do in these assays?
Vaccinia Venus: -21%; VACV mCherry inh: -10%; Lassa entry inh: inconclusive; Marburg entry inh: 3.5µM*; HCV inh: 3.2µM*; HCMV inh: inconclusive

Results for CCn1nc(NC(=O)c2ccncc2)c2cc3ccc(C)cc3nc21 ?
Lassa entry inh: -12%; Marburg entry inh: inconclusive; HCV inh: inconclusive; HCMV inh: 14

How did CCN(CC(=O)Nc1ccc(OC)cc1)CC(=O)Nc1sc2c(c1C(=O)OC)CCCC2 do in these assays?
HCV inh: 7.9µM*; HCMV inh: inconclusive

How did Cc1nn(-c2ccccc2)c(C)c1/C=N/NC(=O)CSc1nnc(-c2ccccc2)n1-c1ccc(Cl)cc1 do in these assays?
Vaccinia Venus: -8%; VACV mCherry inh: -7%; Lassa entry inh: inconclusive; Marburg entry inh: inconclusive; HCV inh: inconclusive; HCMV inh: -16

What do the screens show for `COc1cc(C(=O)N2CCCN(c3nc4cc(C)ccc4cc3C#N)CC2)cc(OC)c1OC`?
Lassa entry inh: -30%; Marburg entry inh: inconclusive; HCV inh: inconclusive; HCMV inh: 28

Results for O=C(NCCSCc1ccc(Cl)cc1Cl)c1ccc(CN2CCOCC2)cc1 ?
Vaccinia Venus: inconclusive; VACV mCherry inh: -19%; Lassa entry inh: inconclusive; Marburg entry inh: inconclusive; HCV inh: 11µM*; HCMV inh: inconclusive

What do the screens show for `Nc1nnc(SCC(=O)Nc2sc3c(c2C(=O)c2ccccc2)CCCC3)s1`?
Vaccinia Venus: -14%; VACV mCherry inh: -26%; Lassa entry inh: 6%; Marburg entry inh: inconclusive; HCV inh: inconclusive; HCMV inh: -17

Results for Nc1[nH]c(C(=O)c2ccccc2)c(-c2ccccc2C(F)(F)F)c1C(=O)NCCc1c[nH]c2ccccc12 ?
Vaccinia Venus: inconclusive; VACV mCherry inh: inconclusive; HCMV inh: -61*

Results for CCOC(=O)CC1(C)N(S(=O)(=O)c2ccc(C)cc2)c2ccccc2N1S(=O)(=O)c1ccc(C)cc1 ?
Vaccinia Venus: -4%; VACV mCherry inh: -6%; HCMV inh: -2

How did CC(=O)Nc1cc([N+](=O)[O-])cc(NC(C)=O)c1NC(C)=O do in these assays?
Vaccinia Venus: -7%; VACV mCherry inh: 11%

How did N#CC1=C(SCC(=O)c2ccc(Br)cc2)NC2=C(C(=O)CCC2)[C@H]1c1ccco1 do in these assays?
Marburg entry inh: 8.9µM*

What do the screens show for `O=C(NNC(=S)NC(=O)c1ccc(Br)cc1)c1cccc([N+](=O)[O-])c1`?
HCV inh: -15%; HCMV inh: -105*

What do the screens show for `CCC(=O)N(CCCN(C)C)c1nc(-c2cc(OC)ccc2OC)cs1`?
Lassa entry inh: 9%; Marburg entry inh: inconclusive; HCV inh: 5.6µM*; HCMV inh: -8

What do the screens show for `CC(C#N)Sc1ccc(S(=O)(=O)N(C)C2CCCCC2)cn1` (stereo not given)?
HCV inh: 7%; HCMV inh: -62*

How did CC1(C)Cc2c(c(N3CCOCC3)nc3sc4c(NCCN5CCOCC5)nnnc4c23)CS1 do in these assays?
HCV inh: 11µM*; HCMV inh: 4

Results for CS(=O)(=O)c1ncc(Cl)c(C(=O)N(Cc2ccc(Cl)cc2)Cc2ccco2)n1 ?
Vaccinia Venus: 16µM*; VACV mCherry inh: inconclusive; Lassa entry inh: inconclusive; Marburg entry inh: inconclusive; HCMV inh: -107*
